A647 autofl – A647 region autofluorescence | Compound fluorescence, A647 channel (570/671 nm), Tris buffer | max dye-equivalent concentration, M | 59,000 tested, under 10 active | AID 592
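Buffer was dispensed, compounds and Alexa 647 standards were pin-transferred, and plates sat 15 min at room temperature. Intensity at 570/671 nm was then converted to dye-equivalent concentration using the plate's A647 standard curve.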
Texas Red fluor – compounds fluorescent in Texas Red spectral region; Compound fluorescence, Texas Red channel, 547/618 nm; stronger effect = higher value; max dye-equivalent concentration, M; 0.06% of 59,000 active; AID 587; in the data active means max dye-equivalent concentration above about 10 nM; inconclusive means between about 1.1 nM and that limit
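Texas Red-region profiling: compounds in 100 mM Tris pH 8.0 were read at 547/618 nm after 15 min at room temperature. Intensities were normalized against a six-point Texas Red standard series to give dye-equivalent concentration.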
Fluorescein autfl – compound autofluorescence in fluorescein spectral region | max fluorescein-equivalent concentration, M | 0.91% of 59,000 active | Compound autofluorescence, 480/540 nm, fluorescein-equivalent; stronger effect = higher value; in the data active means max fluorescein-equivalent concentration above about 10 nM; inconclusive means between about 1.1 nM and that limit
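Tris 100 mM pH 8.0; 15 min RT; CCD read, ex 480/em 540 nm. Output: fluorescein-equivalent concentration per compound concentration, from six-point dye series on each plate.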
Resorufin autofl – compounds fluorescent in resorufin spectral region. Compound fluorescence, resorufin region 547/598 nm, buffer; stronger effect = higher value. max dye-equivalent concentration, M. 0.04% of 59,000 active. AID 588
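Compounds in 100 mM Tris buffer, pH 8.0, incubated 15 min at room temperature, then read with 547 nm excitation and 598 nm emission filters. Fluorescence was converted to dye-equivalent concentration using an on-plate six-point resorufin standard curve.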
Rhodamine autofl – compound fluoresces in the rhodamine spectral region | 0.05% of 59,000 active | max dye-equivalent concentration, M | Rhodamine-region fluorescence, 547/598 nm, Tris buffer; stronger effect = higher value; in the data active means max dye-equivalent concentration above about 11 nM; inconclusive means between about 1.1 nM and that limit
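qHTS spectral profiling of compounds without any target or enzyme present, in pH 8.0 Tris buffer; plates were read after a 15-minute room-temperature incubation using the rhodamine-region filter set.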
A488 fluor – A488 region autofluorescence; compound autofluorescence, A488 spectral region, dye equivalency; Compound Type: qHTS ECL - MLSMR; max dye equivalency, M; 0.1% of 59,000 active; AID 591
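Read-out: relative fluorescence at 480/540 nm, expressed as Alexa 488 dye-equivalent concentration from a six-point A488 standard included per plate. Conditions: 100 mM Tris, pH 8.0; 15 min incubation, room temperature.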
A number is an active result; . = inactive; ? = inconclusive; ! = not active in a repeat. The list is not random: actives were taken first. Their share in the collection is about 0.9%. Unless noted, how the calls were made is not given here.

SMILES	A647 autofl	Texas Red fluor	Fluorescein autfl	Resorufin autofl	Rhodamine autofl	A488 fluor
c1ccc(Cn2nnc3c(NCCN4CCOCC4)ncnc32)cc1	.	.	.	.	.	.
COCC(=O)N1CCC2(CC1)CN(Cc1cc(C(F)(F)F)cc(C(F)(F)F)c1)C2	.	.	.	.	.	.
COc1ccc(S(=O)(=O)C(C#N)c2nc3ccccc3nc2N2CCCCC2)cc1 (stereo not drawn)	.	.	?	.	.	.
CCc1nnc(NC(=O)C2CCCN(c3nc4ccccc4s3)C2)s1 (stereo not drawn)	.	.	?	.	.	.
C[C@@](N)(/C=C\c1ccccc1)C(=O)O	.	.	?	.	.	.
COc1ccc(-c2cc([C@H](O)[C@@H]3CCCCN3)c3ccccc3n2)cc1	.	.	.	.	.	.
COc1ccc(C2C3=C(CC(C)(C)CC3=O)Nc3c2c(=O)[nH]c(=O)n3Cc2ccccc2)cc1OC (stereo not drawn)	.	.	1.1e-08M	.	.	.
CCc1cc2c(=O)c(-c3nc4ccccc4[nH]3)coc2cc1OC(=O)N1CCOCC1	.	.	1.08e-08M	.	.	.
COc1ccc2nc(N3CCCC3)c(C#N)cc2c1	.	.	7.2e-08M	.	.	?
CN(C)C[C@H]1CCC[C@@H](CN(C)C)C1=O	.	?	.	.	.	.
C=C[C@]1(C)C[C@H](OC(=O)CO)[C@]2(C)C3C(=O)CC[C@]3(CC[C@H]2C)[C@H](C)[C@H]1O (stereo partly drawn)	.	.	.	.	.	.
CCCCOC(=O)CSc1nc(N)c(C#N)c(-c2ccc(OCC)cc2)c1C#N	.	?	.	.	.	.
CN(C)CCCCN1CCc2c(n(C)c3ccccc23)C1=O	.	.	.	.	.	.
C[C@@H]1C[C@H](OC(=O)c2ccccc2O)CC(C)(C)C1	.	.	?	.	.	.
Cn1nc(-c2ccccc2)c2nc3ccccc3nc21	.	.	4.5e-07M	.	.	2.7e-08M
Cc1ccc(-c2cc(-c3nnc(SCC(=O)N(C)CCC#N)n3N)c3ccccc3n2)cc1	.	.	1.06e-08M	.	.	.
COc1cccc(Nc2ncc3nc(-c4cn(C)c5ccccc45)c(=O)n(CCC#N)c3n2)c1	.	.	2.4e-08M	.	.	.
C[C@H](O)C(=O)C1=Nc2c(nc(N)[nH]c2=O)NC1	.	?	4e-08M	.	.	?
O=S(=O)(c1ccccc1)N1CCC2(CCCN(Cc3nccs3)C2)CC1	.	.	.	.	.	.
c1ccc(CCNc2ncnc3c2nnn3Cc2ccccc2)cc1	.	.	1.2e-08M	.	.	.
COc1cccc(=O)c2c(C)oc(C)c12	.	.	7.1e-08M	.	.	?
CC(=O)N1CC=C2C(C#N)=C(N)C(C#N)(C#N)[C@H](c3ccoc3)[C@H]2C1	.	.	3.1e-08M	.	.	.
CCOC(=O)N1CCN(c2cc(NCCC(=O)O)c3c4c(onc24)-c2ccccc2C3=O)CC1	.	?	8e-08M	.	?	?
COc1ccc(-n2c(=O)c(CCc3ccccc3)nc3cnc(N4CCN(C)CC4)nc32)cc1	.	.	1.2e-08M	.	.	.
CCCN1CCCc2cc(CN)ccc21	.	.	3.3e-08M	.	.	?
SMILES	A647 autofl	Texas Red fluor	Fluorescein autfl	Resorufin autofl	Rhodamine autofl	A488 fluor
CCn1c(CSc2nnc3ccccn23)nc2cc(C(=O)O)ccc21	.	1.1e-07M	1.4e-08M	4.7e-08M	7.1e-08M	.
COc1cccc(Nc2ncc3nc(-c4ccccc4)c(=O)n(C[C@H]4CCCO4)c3n2)c1	.	.	1.1e-08M	.	.	.
COc1ccc(C(=O)N2CCC3(CC2)CN(c2cccc(-c4ccccc4)c2)C3)cc1	.	.	.	.	.	.
CC(=Nc1cccc(O)c1)c1sc2ccccc2c1O	.	.	1.91e-08M	.	.	.
Cc1ccc(/C=c2\s/c(=C(/C#N)C(=O)N3CCCC3)n(Cc3ccco3)c2=O)s1	.	?	6.39e-08M	.	.	?
COc1ccccc1/C=c1\sc2nc(-c3ccncc3)nn2c1=O	.	.	1.5e-08M	.	.	.
N#Cc1c(/N=C/c2ccco2)sc2c1CCCCC2	.	.	.	.	.	.
CN1CCC[C@H](C(=O)OCC(=O)[C@]2(O)CC[C@@H]3[C@H]4CCC5=CC(=O)CC[C@@]5(C)[C@H]4[C@@H](O)C[C@]32C)C1	.	.	?	.	.	.
C(CCc1nnc2c(n1)CCCC2)Cc1nnc2c(n1)CCCC2	.	.	.	.	.	.
CCOC(=O)Nc1cc(C)ccc1OC	.	?	.	.	.	.
Cc1ccc(C)c(S(=O)(=O)C(C#N)c2nc3ccccc3nc2N2CCCC2)c1 (stereo not drawn)	.	.	1.07e-08M	.	.	.
O=C(COC(=O)c1cnccn1)Nc1ccc(Cl)cc1	.	.	1.13e-08M	.	.	.
O=C(CC1NC(=O)NC1=O)Nc1cccc2ccccc12 (stereo not drawn)	.	.	4.3e-08M	.	.	?
CCCCC[C@H](CC(=O)NO)C(=O)N[C@@H](C(=O)N1CCC[C@H]1CO)C(C)C	.	.	?	.	.	.
CCOc1ccccc1-n1c(SCC(N)=O)nnc1-c1cccnc1	.	.	.	.	.	.
COc1ccc2c(c1)c1c(C)c3cnccc3c(C)c1n2CCCN	.	.	.	.	.	.
CN1CC=C2C(C#N)=C(N)C(C#N)(C#N)C(Cc3ccccc3)C2C1 (stereo not drawn)	.	?	3.7e-08M	.	.	?
O=C(O)c1ccccc1C1=Nc2ccc(O)cc2Oc2cc(O)ccc21	.	1.3e-08M	1.7e-07M	?	?	?
Nc1ccn([C@H]2O[C@@H](COP(=O)(O)O)[C@@H](O)[C@H]2O)c(=O)n1	.	?	.	.	.	.
Cc1nc2nc(-c3cccs3)cn2nc1C	.	.	6.02e-08M	.	.	?
N[C@@](CCc1ccccc1)(C(=O)O)c1ccccc1	.	.	.	.	.	.
CC(C)c1ccc2c(c1)CC[C@@H]1[C@@](C)(CN)CCC[C@@]21C	.	.	1.16e-08M	.	.	.
COc1ccc(-c2nc3cnc(N4CCOCC4)nc3n(C[C@H]3CCCO3)c2=O)cc1	.	.	?	.	.	.
COCC(=O)N1CCC2(CC1)CN(Cc1nccs1)C2	.	.	.	.	.	.
OCCN(CCO)c1nc(N2CCCCC2)c2nc(N(CCO)CCO)nc(N3CCCCC3)c2n1	.	.	6.68e-07M	.	.	2.93e-08M
Cc1cc(-c2ccccc2C(=O)O)on1	.	?	?	.	.	.
CC(=O)S[C@H]1CC2=CC(=O)CC[C@@]2(C)[C@H]2CC[C@@]3(C)[C@H](CC[C@]34CCC(=O)O4)[C@@H]12	.	1e-08M	4.9e-08M	?	?	?
C[C@@]12C=CC(=O)C=C1CC[C@@H]1C2=CC[C@]2(C)[C@@H]1CC[C@H]2C(=O)CN1CCN(c2cc(N3CCCC3)nc(N3CCCC3)n2)CC1	.	.	?	.	.	.
Cn1c(=O)c2[nH]c(CCCCC(=O)O)nc2n(C)c1=O	.	.	.	.	.	.
